Data on 31 compounds can be found in PubChem BioAssay (NCATS).

Molecules are shown by their SMILES. Inconclusive results are not listed. Activity calls are given as the source filed them. The call rests on the fitted dose curve; in most records, active means well fitted curve in the direction sought with a large enough effect; inconclusive means small, poorly fitted or top-dose-only effect, or another doubt; inactive means no such curve, though single readings can be large or run the other way.

The nature of the assay: Cytometric Cell-Based qHTS for Inhibitors of the mTORC1 Signaling Pathway in MEF (Tsc2-/-, p53-/-) Cells (AID 2660).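 Further: Tsc2 and p53 null MEFs carrying empty vector with compound for 24 h; percent of cells above a phospho-rpS6 to PI ratio cutoff in each well.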 The following applies: mTORC1 pathway cytometry; series mostly up to 38.3 µM; activity change, negative = inhibition: at the top concentration. From the text:
NIH Molecular Libraries Probe Production Centers Network [MLPCN]
NIH Chemical Genomics Center [NCGC]
Assay Submitter (PI): Blenis, John; Hoffman, Greg; Harvard University
NCGC Assay Overview: The mammalian target of rapamycin (mTOR) is an intracellular serine/threonine kinase Aberrant regulation of mTOR signaling plays a causative role in a number of human diseases, including cancer, benign tumors such as lymphangioleiomyomatosis (LAM) and Tuberous Sclerosis Complex (TSC), and metabolic diseases such as diabetes and obesity. This project aims to identify inhibitors of ribosomal protein S6 (rpS6) phosphorylation. The phosphorylation of rpS6 is a key event downstream of mTOR activation. The assay uses a phospho-specific antibody of phospho-rpS6 to detect inhibitors of mTOR activation. Mutations in the Tsc1 and Tsc2 genes are the underlying genetic lesions responsible for TSC, causing constitutive activation of the mTORC1 pathway and leading to profound effects on cell metabolism. Aberrant metabolism in cancer has recently received significant attention as a target to develop therapeutic agents in the treatment of cancer.1 As Tsc2-/- cells have lost the ability to respond to energy and growth factor deprivation, these cells are unable to properly down regulate cellular biosynthetic processes in response to metabolic stress, and are thus extremely sensitive to glucose deprivation-induced death.2 A central goal of this project is to explore the unique cell survival and metabolic properties of cells with Tsc1 or Tsc2 by screening for compounds that selectively target the Tsc2-/- MEFs by screening both Tsc2-/- and WT MEF cell lines. We hope to better understand these aspects of TSC physiology in order to exploit them for therapeutic benefit.
NCGC Acumen Assay Protocol Summary:
For quantitative high throughput analysis of mTORC1 signaling, we developed a cell-based assay for immuno-fluorescence based detection of rpS6 phosphorylation on the Acumen Explorer that will be used a platform for the primary small molecule screen. Mouse embryonic fibroblasts (MEFs) are cultured in 1536-well plates using DMEM + 10% FBS. Twenty-four hrs after plating, test compounds (solubilized in DMSO) are delivered and incubated with the cells for 24 hrs at 37 degree Celsius. Following the incubation, media with compound is aspirated and the cells are fixed in 4% paraformaldehyde (PFA) containing PBS + 0.2% TX-100. Next, PFA is aspirated, cells are washed two times with PBS plus 0.2% TX-100 and the cells are blocked for 1 hr at room temperature (blocking buffer: LiCOR Blocking Buffer plus 0.2% TX-100). This is followed by aspiration and staining with Alexa-488 conjugated-phospho-rpS6 Ser235/236 antibody for 2 hours at room temperature (Cell Signaling Technology # 4803, 1:50 dilution in blocking buffer). Cells are washed two times with PBS plus 0.2% TX-100, and stained with 10 uM propidium iodide (PI) for 20-25 minutes for cell number measurement (1:500 dilution of Hoescht staining is also added for IN Cell imaging). The plates are scanned on the Acumen Explorer laser scanning instrument (TTP Labtech) using the 488nm laser for simultaneous excitation of the Alexa-488 and PI. The fluorescence emission from the Alexa-488 conjugated rpS6 phospho-235/236 antibody staining is selected using a […] band pass filter. Fluorescence emission from the PI stain is selected using a 575-640 nm band pass filter. The normalized phospho-S6 staining is calculated as the ratio of the integrated Alexa 488 intensity divided by the integrated PI intensity for the single concentration rapamycin control (7.5 nM) and DMSO columns. […] Inhibition of the pathway is defined based on the normalized phospho-S6 intensity in rapamycin treated cells. […]
As to `Cc1cccc(C)c1OCC(C)N` (stereo unspecified), the “activity change, negative = inhibition” value is 3.48% (inactive). In the case of `CCN(CC)C(=O)c1ccc(O)c(OC)c1`, the “activity change, negative = inhibition” value was 6.9% (inactive). The same measure, in the same setting: under `CCN1CCC[C@H]1CNC(=O)c1cc(S(N)(=O)=O)ccc1OC` stands 0.804% (inactive). With `CC(=O)c1ccc(S(=O)(=O)NC(=O)NC2CCCCC2)cc1`, the “activity change, negative = inhibition” value was -2.56% (inactive). Same read-out and setting: with `CCCCCN(C)CCC(O)(P(=O)(O)O)P(=O)(O)O` the figure was -0.971% (inactive); with `CC(C)OC(=O)C(C)(C)Oc1ccc(C(=O)c2ccc(Cl)cc2)cc1`, 1.11% (inactive); with `CCN(CC)CCNC(=O)c1ccc(N)cc1`, 12.5% (inactive). Same read-out and setting: under `CC(=O)N[C@@H](CS)C(=O)O` stands -8.15% (inactive); under `CCCNC(=O)NS(=O)(=O)c1ccc(Cl)cc1`, 18.3% (inactive).

As for `CC(C)NCC(O)COc1cccc2[nH]ccc12` (stereo unspecified), the “activity change, negative = inhibition” value is 11.1% (inactive).

`CCCCC1C(=O)N(c2ccccc2)N(c2ccccc2)C1=O`: the “activity change, negative = inhibition” value is 12.6% (inactive). On the same count and under the same terms, with `O=C(O)CCc1nc(-c2ccccc2)c(-c2ccccc2)o1` the figure was -0.253% (inactive); with `CN(C)CCC(c1ccccc1)c1ccccn1` (stereo unspecified), -1.2% (inactive); with `O=c1c(-c2ccc(O)cc2)coc2cc(O)ccc12`, 0.101% (inactive).

Turning to `C[N+](C)(C)CC(=O)O`, the “activity change, negative = inhibition” value is 2.82% (inactive). The same measure, in the same setting: under `NCCS` stands -0.562% (inactive). Still for that read-out and setting: with `O=C1NCC2(CCN(CCc3ccccc3)CC2)O1` the figure was -0.485% (inactive). Same read-out and setting: under `Clc1ccc(Cn2c(CN3CCCC3)nc3ccccc32)cc1` stands -0.234% (inactive). Turning to `C[N+](C)(C)CCCCCC[N+](C)(C)C`, the compound was called inactive.

Regarding `O=c1cc(-c2ccc(O)cc2)oc2cc(O)cc(O)c12`, the “activity change, negative = inhibition” value was -1.83% (inactive). Same read-out and setting: under `CCN(CC)CCOC(=O)c1ccc(N)cc1` stands -0.71% (inactive); under `COc1ccc(Cc2nccc3cc(OC)c(OC)cc23)cc1OC`, -20.9% (inactive); under `NC(N)=Nc1nc(CSCC/C(N)=N/S(N)(=O)=O)cs1`, 3.89% (inactive). On the same count and under the same terms, under `CC(=O)O[C@]1(C(C)=O)CC[C@H]2[C@@H]3C=C(Cl)C4=CC(=O)[C@@H]5C[C@@H]5[C@]4(C)[C@H]3CC[C@@]21C` stands 2.23% (inactive); under `COc1cccc(-c2cc(=O)c3ccccc3o2)c1N`, 6.92% (inactive); under `CC(=O)CCCCn1c(=O)c2c(ncn2C)n(C)c1=O`, -5.09% (inactive). In the case of `O=C(NCCN1CCOCC1)c1ccc(Cl)cc1`, the “activity change, negative = inhibition” value was 0.128% (inactive). Still for that read-out and setting: with `COc1ccccc1N1CCN(CCCNc2cc(=O)n(C)c(=O)n2C)CC1` the figure was 10.9% (inactive).

As for `CCn1cc(C(=O)O)c(=O)c2ccc(C)nc21`, the “activity change, negative = inhibition” value was -4.52% (inactive). The same measure, in the same setting: under `COC(=O)[C@@H]1[C@H]2C[C@H]3c4[nH]c5ccccc5c4CCN3C[C@@H]2CC[C@@H]1O` stands 12.7% (inactive); under `O=C1NC(=O)C(c2ccccc2)(c2ccccc2)N1`, -0.125% (inactive).
